From PubChem BioAssay (NCI) come the findings set out here.

Some test systems named below: RPMI-8226 leukemia; OVCAR-8 ovarian; OVCAR-5 ovarian; OVCAR-4 ovarian; SK-OV-3 ovarian; IGROV1 ovarian; OVCAR-3 ovarian; HS 578T breast; NCI/ADR-RES ovarian; T-47D breast; BT-549 breast; MDA-MB-435 melanoma; SW-620 colon; MCF7 breast; HCT-116 colon; HCC-2998 colon; KM12 colon; SR leukemia.
Assay in all cases: NCI-60 one-dose screen, 48 h (100 = growth as untreated, 0 = no growth, -100 = all killed)
Details in all cases: 10 µM unless noted

The panel holds about 83,000 compounds, 20% with a hit somewhere; the sample as a whole holds those more often.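 For each line, cells grew in 96-well plates with the test compound present at a single concentration for 48 hours.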 A number with no mark means an inactive call. Activity calls are given as the source filed them. Rule for the calls: active = growth percent below 10; inactive = the rest.

Take `O=C(O)c1ccc(-c2nn(-c3ccc(C(=O)O)cc3)cc2CNc2ccc(Br)cc2)cc1`: the growth was 108% in the test with RPMI-8226 leukemia; 104% in the test with OVCAR-8 ovarian; 102% with OVCAR-5 ovarian; 104% in the test on OVCAR-4 ovarian; 102% with SK-OV-3 ovarian; 115% in the test on IGROV1 ovarian. The growth with OVCAR-3 ovarian is 104%; in the test on HS 578T breast it was 107%; in the test on NCI/ADR-RES ovarian, 112%; with T-47D breast, 96.6%; with BT-549 breast it was 98.8%; in the test on MDA-MB-435 melanoma, 107%. In addition, the growth with SW-620 colon is 107%; in the test with MCF7 breast it was 90.3%; with HCT-116 colon, 101%; in the test with HCC-2998 colon it was 102%; in the test on KM12 colon, 98.1%.

In the case of `COC(=O)c1ccc2[nH]c(O)c(C(=Nc3ccc(N(C)C(=O)CN4CCN(C)CC4)cc3)c3ccc([N+](=O)[O-])cc3)c2c1`, the growth is 5.48% (active) with SR leukemia; 31% with RPMI-8226 leukemia; 37% with OVCAR-8 ovarian; 46.9% in the test on OVCAR-4 ovarian; 22.5% in the test with SK-OV-3 ovarian; 19.1% with IGROV1 ovarian. In addition, the growth in the test with OVCAR-3 ovarian is 53.6%; in the test on HS 578T breast, 27.6%; with NCI/ADR-RES ovarian, 104%; in the test on BT-549 breast, 49.1%; with MDA-MB-435 melanoma it was 49.9%; in the test on SW-620 colon it was 54.7%. The growth in the test on MCF7 breast is 30.6%; with HCT-116 colon it was 20.4%; with HCC-2998 colon it was 66.7%; in the test on KM12 colon, 16.2%.

As for `CCCC[N+](C)(N)CCCC`, the growth in the test with SR leukemia is 92.1%; with RPMI-8226 leukemia, 94.3%; with OVCAR-8 ovarian, 99.2%; with OVCAR-4 ovarian it was 108%; with SK-OV-3 ovarian, 102%; in the test on IGROV1 ovarian, 119%. Also, the growth with OVCAR-3 ovarian is 113%; with HS 578T breast, 115%; with NCI/ADR-RES ovarian it was 119%; in the test with T-47D breast, 87.9%; with BT-549 breast, 90.9%; in the test on MDA-MB-435 melanoma, 102%. For the same molecule, the growth with SW-620 colon is 101%; in the test on MCF7 breast, 97.7%; in the test with HCT-116 colon, 97.7%; in the test with HCC-2998 colon, 111%; in the test on KM12 colon it was 105%.

As to `NC(=O)CC(NC(=O)COc1ccc(Cl)cc1Cl)C(=O)O` (stereo not drawn), the growth was 115% with SR leukemia; 117% in the test with RPMI-8226 leukemia; 105% with OVCAR-8 ovarian; 110% in the test with SK-OV-3 ovarian; 109% in the test on IGROV1 ovarian; 106% with OVCAR-3 ovarian. In addition, the growth in the test on HS 578T breast is 107%; in the test on NCI/ADR-RES ovarian it was 112%; with T-47D breast, 109%; with MDA-MB-435 melanoma, 107%; in the test with SW-620 colon it was 105%; in the test with MCF7 breast it was 102%. Besides, the figures for the growth in the test with HCT-116 colon and in the test on KM12 colon were 101% and 104%, respectively.

In the case of `CN1C(=O)C(=Cc2coc3ccc(Br)cc3c2=O)C(=O)N(C)C1=O`, the growth in the test on SR leukemia was 126%; in the test with RPMI-8226 leukemia, 108%; with OVCAR-8 ovarian, 98.5%; in the test with OVCAR-4 ovarian it was 118%; in the test on SK-OV-3 ovarian, 96.3%; in the test with IGROV1 ovarian, 101%. The growth in the test with OVCAR-3 ovarian is 105%; in the test on NCI/ADR-RES ovarian it was 97.9%; in the test with T-47D breast, 101%; in the test with BT-549 breast it was 106%; in the test with MDA-MB-435 melanoma, 109%; in the test with MCF7 breast, 88.3%. Also, the growth is 95.2% in the test on HCT-116 colon, 98.5% with HCC-2998 colon and 114% with KM12 colon.

As for `CC(=O)/C(=C\c1c(-c2ccccc2)[nH]c2ccccc12)S(=O)(=O)c1ccccc1`, the growth in the test with SR leukemia was -35.9% (active); in the test with OVCAR-8 ovarian, 12.4%; with OVCAR-5 ovarian, 1.33% (active); in the test on OVCAR-4 ovarian it was 17.7%; in the test on SK-OV-3 ovarian, 19.3%; in the test on IGROV1 ovarian, -5.76% (active). The growth is -36.6% (active) in the test with OVCAR-3 ovarian; 8.54% (active) with HS 578T breast; -5.66% (active) in the test on NCI/ADR-RES ovarian; 13% in the test with T-47D breast; 16.9% with BT-549 breast; 5.41% (active) in the test with MDA-MB-435 melanoma. Further, the growth with SW-620 colon was 12.1%; with HCT-116 colon, 9.03% (active); with HCC-2998 colon it was 4.79% (active); with KM12 colon, -10.1% (active).

Take `CC(=O)Nc1ccc(S(=O)(=O)Cl)cc1`: the growth is 86.8% with SR leukemia; 100% in the test with RPMI-8226 leukemia; 113% in the test on OVCAR-8 ovarian; 110% with OVCAR-4 ovarian; 106% with SK-OV-3 ovarian; 116% with IGROV1 ovarian. Further, the growth in the test with OVCAR-3 ovarian was 112%; with NCI/ADR-RES ovarian, 116%; in the test on T-47D breast, 101%; in the test with BT-549 breast, 114%; in the test with MDA-MB-435 melanoma, 115%; in the test on SW-620 colon, 115%. In addition, the growth in the test on MCF7 breast was 96%; with HCT-116 colon it was 111%; with HCC-2998 colon it was 108%; in the test with KM12 colon, 107%.

Turning to `CCCCCc1ccnc(CC(=O)c2ccc(OC)cc2)c1`, the growth in the test on RPMI-8226 leukemia is 76.7%; in the test on OVCAR-8 ovarian it was 86.1%; with OVCAR-5 ovarian it was 89.7%; in the test on OVCAR-4 ovarian, 76.5%; with SK-OV-3 ovarian, 92.5%; in the test with IGROV1 ovarian, 108%. The growth is 93.7% in the test on OVCAR-3 ovarian; 107% in the test with HS 578T breast; 108% in the test with NCI/ADR-RES ovarian; 82.3% in the test with T-47D breast; 93.8% with BT-549 breast; 102% with MDA-MB-435 melanoma. Moreover, the growth in the test on SW-620 colon is 88.4%; in the test with MCF7 breast, 87.4%; in the test on HCT-116 colon, 78.2%; with HCC-2998 colon, 101%; in the test with KM12 colon, 99.9%.

On to `CCOc1ccccc1/C=N\N=C(N/N=C/c1ccccc1OCC)N/N=C/c1ccccc1OCC`, for which the growth in the test on SR leukemia was 15.7%; with RPMI-8226 leukemia, 18.8%; with OVCAR-8 ovarian it was 18.4%; in the test on OVCAR-4 ovarian, 7.81% (active); in the test with SK-OV-3 ovarian, 2.98% (active); with IGROV1 ovarian, 21%. The growth in the test on OVCAR-3 ovarian is -19.7% (active); in the test on NCI/ADR-RES ovarian, 6.36% (active); in the test with T-47D breast it was 16.1%; in the test with MDA-MB-435 melanoma, 13.4%; with SW-620 colon it was 12.1%; in the test on MCF7 breast, 3.52% (active). Moreover, the growth in the test on HCT-116 colon was 13.1%; in the test with HCC-2998 colon, 23.9%; in the test with KM12 colon, 10.7%.
